# NPC1 promoter act: activators of NPC1 promoter; actives 2.4% (n = 320,000); Potency, µM (highest dose often 9.22 µM), for the others: at the top dose activation, usual class: activators; AID 485313; Huh7 NPC1 promoter luciferase reporter, 24 h; note: % of control where 0% means no effect; nearly all actives have a fitted effect of over 60% in size
#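 Luminescence from an NPC1 promoter-driven luciferase reporter in stably transfected Huh7 cells was measured after 24 h compound treatment at 37 °C, followed by 10 min ambient incubation with luciferase detection reagent.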
# SMN2 splice up: increases expression of the SMN2 splice variant; Potency, µM (series often up to 46.1 µM), inactives show at the top dose activity change, positive = activation, hits mostly activators; actives 2.8% (n = 210,000); HEK293 SMN2-luciferase splicing reporter, luminescence, 30-36 h; AID 1458; note: % of control where 0% means no effect; nearly all actives have a fitted effect of over 55% in size
#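 qHTS luciferase splicing reporter: luminescence rises when SMN2 exon 7 is included in transfected HEK293 cells. Compound exposure lasted 30-36 h at 37C, with 4.5 mM final sodium butyrate as control, followed by a ONE-Glo read.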
# ELG1 DNA repair: ELG1-dependent DNA repair inhibition; HEK293T ELG1-luciferase reporter, luminescence, 16 h; DNA damage induced by 5-fluorouridine; Potency, µM (titrated, usually from 46.1 µM), for the others: top-dose activity change, negative = inhibition, most hits filed as inhibitors; actives 2.3% (n = 330,000); note: % is set by controls: 0 for no effect and ±100 for the full control effect; nearly all actives have a fitted effect of over 55% in size
#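 Reporter activity after DNA damage by 5-fluorouridine is monitored. Compound-treated cells incubate 16 hr at 37 °C, then ONE-Glo is added for 30 min before luminescence reading.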
# FLuc modulator: inhibits or activates purified firefly luciferase, miR-21 counter-screen; actives 6.9% (n = 360,000); P08659; purified FLuc, Km substrates, luminescence inhibition; Potency, µM (highest dose often 57.5 µM), for the others: top-dose activity change, negative = inhibition, actives largely listed as inhibitors;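 note: plate controls were vehicle for no effect and reference inhibitor for full effect; nearly all actives have a fitted effect of over 55% in size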
# Target sequence (P08659 whole entry, looked up): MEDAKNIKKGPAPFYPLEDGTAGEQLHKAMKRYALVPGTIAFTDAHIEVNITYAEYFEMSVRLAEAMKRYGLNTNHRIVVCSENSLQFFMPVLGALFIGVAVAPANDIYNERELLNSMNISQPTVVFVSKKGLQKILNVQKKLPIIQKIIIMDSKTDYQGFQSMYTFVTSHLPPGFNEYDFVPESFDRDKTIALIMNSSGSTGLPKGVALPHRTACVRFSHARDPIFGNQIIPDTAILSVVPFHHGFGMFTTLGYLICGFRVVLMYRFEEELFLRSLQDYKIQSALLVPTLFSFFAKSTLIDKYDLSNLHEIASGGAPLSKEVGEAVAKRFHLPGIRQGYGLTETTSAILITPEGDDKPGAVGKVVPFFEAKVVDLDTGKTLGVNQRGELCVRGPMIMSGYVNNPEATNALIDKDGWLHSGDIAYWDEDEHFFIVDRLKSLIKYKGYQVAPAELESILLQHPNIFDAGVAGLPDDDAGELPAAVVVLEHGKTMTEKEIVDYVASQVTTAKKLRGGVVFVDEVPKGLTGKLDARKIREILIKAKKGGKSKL
#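 Biochemical qHTS of compounds, final roughly 60 µM downward over six points, against 10 nM purified firefly luciferase using Km concentrations of substrates (10 uM D-luciferin, 10 uM ATP) in Tris acetate pH 7.5 buffer; luminescence output.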
# ELG1 genotoxic: genotoxicity induction in ELG1-luciferase HEK293T cells | HEK293T ELG1-luciferase reporter, luminescence, 16 h | Potency, µM (series often up to 46 µM), inactives show at the top dose activity change, positive = activation, usual class: activators | actives 1.3% (n = 330,000) | AID 504466; note: % of control where 0% means no effect; nearly all actives have a fitted effect of over 60% in size
#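 Quantitative HTS format in 1536-well plates. HEK293T ELG1-luciferase reporter cells receive test compound and are incubated 16 hr at 37 °C, 5% CO2; ONE-Glo added, 30 min room temperature, then luminescence read.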
# Rab9 promoter act: activates the Rab9 promoter; Huh7 Rab9 promoter-luciferase reporter, luminescence, 24 h; AID 485297; actives 2.8% (n = 320,000); Potency, µM (doses to about 9.22 µM), for the others: at the top dose activation, negative = inhibition, actives largely listed as activators; note: % of control where 0% means no effect; nearly all actives have a fitted effect of over 60% in size
#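 Luminescence read-out: Huh7 cells stably expressing Rab9-luciferase, treated 24 h with compound at 37 °C, then lysed with luciferase reagent for 10 min at ambient before reading.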
# An asterisk follows results filed as active; ? = inconclusive; . = no result given; [ ] = dose if it differs, or a comment. Most compounds without a hit are left out; they make up all but 9.2% or so of the library. Calls come from the whole dose curve; as a rule, active = well fitted curve in the direction sought with a large enough effect; inconclusive = small, poorly fitted or top-dose-only effect, or another doubt; inactive = no such curve, though single readings can be large; an effect the other way counts as inactive or inconclusive. Potency is the fitted concentration of half-maximal effect.
SMILES,NPC1 promoter act,SMN2 splice up,ELG1 DNA repair,FLuc modulator,ELG1 genotoxic,Rab9 promoter act
CN1C(=C2C(=O)OC(C)(C)OC2=O)Sc2ccccc21,3.55µM*,12.5%,?,15.1µM*,?,2.51µM*
CCCC(=O)Nc1ccc(-c2cnc(-c3ccc(NC(=O)CCC)cc3)nc2)cc1,-4.1%,.,0.0%,9.1%,4.3%,1.8%
COc1ccc(C(=O)NC(=S)Nc2ccc(CN3CCOCC3)cc2)cc1Br,2.0%,.,23.1µM*,-5.2%,-9.6%,-8.7%
Cc1cccc(-c2nnc(SCCC(=O)O)o2)c1,.,-14.6%,.,10.7µM*,.,.
O=S(=O)(c1ccc(SCc2ccc(Br)cc2)nc1)N1CCCCC1,0.4%,.,-8.1%,-0.8%,-1.9%,0.9%
Cc1ccc2scc(N3CCC(C)CC3)c(=O)c2c1,.,.,.,1.2µM*,.,.
N#CCc1nc(CSc2nc3ccccc3o2)cs1,?,4.1%,?,23.9µM*,?,?
CCOc1ccc(C(CC(=O)Nc2ccc(C(=O)OC)cc2)N2Cc3ccccc3C2=O)cc1OC (configuration not stated),.,.,.,2.5%,.,.
COc1cc2nc3c4ccccc4n(CC#N)c3nc2cc1OC,?,-8.7%,-4.9%,?,1.0%,2.3%
Cc1ccc(NC(=O)CN(C)C(=O)c2cc(-c3ccco3)nc3ccccc23)cc1,-3.7%,.,13µM*,23.9µM*,-4.2%,0.6%
Cc1nnc(NC(=O)c2ccccc2NC(=O)c2ccccc2)s1,1.5%,.,?,8.49µM*,-4.2%,-2.2%
O=C(NCCO)C(=O)NCC1OCCCN1S(=O)(=O)c1ccc2c(c1)OCCO2 (configuration not stated),2.2%,.,-3.9%,1.0%,-0.1%,7.1%
CCOC(=O)c1sc(NC(=O)c2sccc2C)cc1C,0.631µM*,6.31µM*,?,1.69µM*,2.59µM*,0.562µM*
CCNC(=O)COC(=O)c1cc(C)n(-c2ccccc2)c1C,17.1%,18.0%,26.3%,?,?,?
CCOc1ccccc1/C=C/c1onc(C)c1S(=O)(=O)N1CCC(C(=O)N(CC)CC)CC1,-6.9%,.,5.8µM*,-0.4%,-5.5%,-0.8%
Cc1nc(NC(=O)c2ccc(OCC(C)C)cc2)sc1Cc1ccc2c(c1)OCO2,18.1%,-20.5%,-5.7%,21.3µM*,-2.6%,?
CCN(CC(=O)NCc1ccc(F)cc1)C(=O)c1cccnc1SC,1.4%,.,13.4%,0.8%,-0.2%,0.2%
COc1ccc(/C=N/n2cnnc2SCc2ccc(OC)cc2)cc1,3.5%,-5.4%,0.7%,13.5µM*,0.6%,-2.1%
CN(C)S(=O)(=O)c1cccc(C(=O)OCC(=O)c2c(N)n(C)c(=O)n(C)c2=O)c1,-5.7%,-16.7%,0.0%,-1.6%,1.8%,1.6%
COCCN1Cc2cccc(C(=O)Nc3ccc(C(=O)OC)cc3)c2C1=O,.,3.3%,.,-8.4%,.,.
O=C(Oc1ccc(-c2cnc3ccccc3n2)cc1)c1ccco1,?,?,?,0.269µM*,16.4µM*,?
Cc1ccc(-c2nnc(NC3CCCC3)s2)cc1,0.631µM*,.,?,3.01µM*,?,0.501µM*
O=C(Nc1nc(-c2cccc(Br)c2)cs1)Oc1ccccc1,20.9%,-10.5%,0.0%,-1.8%,10.5%,20.2%
CN(Cc1ccccc1)S(=O)(=O)c1ccc(Cl)c(C(=O)NCc2cccnc2)c1,-0.6%,.,-28.1%,-1.0%,-6.7%,-3.8%
Nc1cccc2c1C(=O)N(C(=O)/C=C/c1cccc(Br)c1)C2=O,-8.3%,.,-0.5%,?,7.8%,-7.9%
SMILES,NPC1 promoter act,SMN2 splice up,ELG1 DNA repair,FLuc modulator,ELG1 genotoxic,Rab9 promoter act
O=C(Cn1ncc2c3ccccc3n(Cc3ccccc3F)c2c1=O)NCc1ccccc1Cl,.,-0.7%,.,-6.4%,.,.
Fc1ccccc1C1CCN(Cc2nc(CC3CC3)no2)C1 (configuration not stated),?,.,?,16.9µM*,?,?
CCn1c(Cc2ccccc2)nnc1SCC(=O)Nc1nnc(-c2ccccc2)s1,0.2%,0.112µM*,?,?,15.9%,-2.8%
CCCCn1c(N)c(N(CCOC)C(=O)CCS(=O)(=O)c2ccc(Cl)cc2)c(=O)[nH]c1=O,-1.5%,.,7.6%,0.6%,1.1%,4.7%
COc1ccc(NC(=O)CN(C)C(=O)c2cccc(S(=O)(=O)Nc3ccc(OC)cc3)c2)cc1,-0.2%,.,11.8%,8.1%,-6.6%,-2.0%
Cc1[nH]n(-c2ccccc2)c(=O)c1/C=C1\C=NN=C1c1ccccc1,-0.6%,.,?,12µM*,12.1%,0.4%
Cc1ccn2c(Nc3ccc4c(c3)OCO4)c(-c3ccc(Cl)cc3)nc2c1,.,-5.2%,.,-2.3%,.,.
CC(C)c1ccc(C2c3c(-c4ccccc4O)n[nH]c3C(=O)N2Cc2ccncc2)cc1 (configuration not stated),.,8.2%,.,1.6%,.,.
COc1ccc2nc3oc(C(=O)N4CCCCC4)cc3cc2c1,3.16µM*,14.1µM*,?,6.75µM*,14.6µM*,2.82µM*
Cc1cc(C)nc(NS(=O)(=O)c2ccc(NC(=O)c3cc(-c4ccccc4)nc4ccccc34)cc2)n1,2.1%,9.0%,-0.9%,?,-0.2%,1.3%
Cc1ccccc1OCC(=O)Nc1cccc(C(=O)O)c1,?,1.58µM*,?,0.0953µM*,-15.1%,?
CNc1nc(-c2ccc3c(c2)CCN3C(=O)c2ccc(F)cc2)cs1,25.3%,1.5%,-14.9%,12µM*,3.4%,?
COc1cccc(-c2nc(-c3ccc(-c4ccccc4)nc3OC)no2)c1,.,1.2%,.,2.39µM*,.,.
Cc1oc2ccccc2c1CC(=O)NCCCN(C)C,-1.0%,.,14.8%,-0.2%,2.3%,0.4%
CCOC(=O)c1ccc(NC(=O)c2csc3c2CCCC3)cc1,.,-6.8%,.,?,.,.
Cc1cc(NC(=O)c2ccc3c(c2)OCCO3)no1,?,3.55µM*,?,1.2µM*,0.651µM*,0.447µM*

# Compound activity as filed in PubChem BioAssay.
